Source: PubChem BioAssay
Sampled rows, rich in hits. Any-hit rate of the full collection: about 1.6%.
Bfl-1 A1 inh: inhibitors of the anti-apoptotic protein A1, read as caspase activation. MEF A1-2A-BIM cells, Caspase-Glo 3/7 luminescence, 3 h; percent of clofoctol response, vehicle zero. caspase activation, % (concentration not given with the values). hit rate 0.066% among 330,000;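 active = over half of replicate activation scores above 10%, or exactly half above 10 with the replicate mean above 10; inconclusive = replicate mean below 10 yet half the replicates above 10; inactive = over half of replicates below 10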
DYRK1A inh: blocks rat Dyrk1A kinase activity. ADP-Glo luminescence, NFATc1 peptide. inhibition, % at 12.5 µM. hit rate 0.43% among 310,000; in the data active = inhibition above about 50%;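 note: plate controls were vehicle with enzyme for no effect and no enzyme for full effect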
dFosB act-1: mouse delta FosB homodimer activation; AID 493131; hit rate 0.99% among 340,000; activation, % at 25 µM; purified delta FosB, TAMRA-CDK5 oligo fluorescence polarization; percent of positive-control signal above neutral wells; P13346;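 active = mean activation above about 17%, with every replicate also reaching it, limit read from the data, passing the limit was not always enough; inconclusive = only one of the two conditions met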
Beta2AR agonist: agonists of human beta-2 adrenergic receptor inducing internalization | P07550 | Am2.2-beta2AR cells, FAP receptor internalization, flow cytometry | response, % (no concentration beside the values) | hit rate 0.43% among 340,000;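 active = response above a set limit, near 3 SD of response in nonfluorescent compounds, cut at about 42% in these data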
Target sequence (P07550 whole entry, looked up): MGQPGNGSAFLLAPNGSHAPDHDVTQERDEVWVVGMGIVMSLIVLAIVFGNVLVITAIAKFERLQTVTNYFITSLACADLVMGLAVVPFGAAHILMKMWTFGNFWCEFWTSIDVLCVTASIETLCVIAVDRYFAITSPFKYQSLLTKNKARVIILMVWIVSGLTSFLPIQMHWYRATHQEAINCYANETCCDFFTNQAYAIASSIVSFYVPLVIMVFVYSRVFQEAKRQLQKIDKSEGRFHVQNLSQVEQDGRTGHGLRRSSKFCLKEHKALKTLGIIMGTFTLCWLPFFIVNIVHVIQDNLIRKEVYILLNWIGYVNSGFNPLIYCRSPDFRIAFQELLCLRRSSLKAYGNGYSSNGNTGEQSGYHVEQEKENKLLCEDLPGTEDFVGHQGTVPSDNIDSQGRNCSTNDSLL
dFosB act-2: activators of mouse delta FosB homodimer DNA binding | activation, % at 24.9 µM | 2,400 tested, under 10 active | AID 588690 | purified delta FosB, TAMRA-CDK5 oligo fluorescence polarization; normalised: neutral wells 0, positive control 100 | shares compounds with dFosB act-1;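 active = highest replicate activation at or above 34% and every replicate reaching that threshold; inconclusive = meets only one of the two criteria; inactive = meets neither criterion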;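 note: higher polarization means more probe DNA bound by delta FosB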
* hit, by the source's call; u = inconclusive; x = no result shown.

SMILES	Bfl-1 A1 inh	DYRK1A inh	dFosB act-1	Beta2AR agonist	dFosB act-2
Cn1c(N2CCCC2)nc2c1c(=O)[nH]c(=O)n2C	-0.8	-3.1	2.7	4.1	x
COc1ccc(Br)cc1CNC(=O)C1CCN(c2nnc(N3CCCC3=O)s2)CC1	0.3	-4.1	43.3*	-14.6	1.6
COc1cccc(Oc2ccc(C(F)(F)F)cc2NC(=O)CN2C(=O)NC3(CCCC3)C2=O)c1	-0.5	x	45.5*	-0.5	-1.7
COc1ccc(C(=O)CN2CCN(CCN3C(=O)c4cccc5cccc(c45)C3=O)CC2)cc1	0.0	-6.7	42.0*	5.2	6.6
c1ccc(-n2cc(CN3CCCC(CN4CCCC4)C3)c(-c3ccc4c(c3)OCO4)n2)cc1 (stereo not drawn)	-0.5	-24.3	27.2*	15.3	-6.3
Cc1ccc(COc2ccc(/C=N/NC(=O)c3nnn(-c4nonc4N)c3COc3ccc(F)cc3)cc2)cc1	-1.0	2.5	48.5*	-13.4	-0.1
CC(C)c1nc2sc3c(SCC(N)=O)ncnc3c2c2c1CCC2	1.0	7.2	-12.1	7.9	x
Cc1cc(C(C)(C)C)cc(C)c1C(=O)O	0.5	-10.3	-4.7	-0.5	x
O=C(Nc1ccc(Nc2ccccc2)cc1)C1CC1	-0.2	-5.1	1.5	4.0	x
Cc1cc(C)cc(NC(=O)CCc2nc3ccccc3[nH]2)c1	0.4	-6.8	28.2*	13.5	-1.2
O=S(=O)(c1cccc2nonc12)N1CCCCC1	1.1	11.8	3.1	-2.5	x
COc1cc(/C=N\Nc2nc3ccccc3[nH]2)cc(OC)c1OC	0.2	8.6	15.8	-8.3	x
Cc1ccc(C)c(OCC(O)CN2CCC(CN3C(=O)c4cccc5cccc(c45)C3=O)CC2)c1 (stereo not drawn)	-0.6	6.3	9.7	-4.2	x
O=C(Nc1nc2c(F)cc(F)cc2s1)c1ccco1	-6.6	8.7	0.6	-10.5	x
O=C(NCc1ccccc1)C(c1ccc(F)cc1)N(C(=O)c1csnn1)C1CCCC1 (stereo not drawn)	0.4	-4.9	-6.2	2.0	x
Cc1ccc(CNc2ccc3nnc(-c4ccccc4)n3n2)cc1	-0.5	1.5	23.4*	-3.2	5.1
O=C(CNC(=O)c1cc(S(=O)(=O)N2CCCCC2)ccc1N1CCOCC1)Nc1ccc(F)c(F)c1	-0.7	10.8	54.1*	1.1	0.5
O=C(COC(=O)c1cccnc1Nc1cccc(C(F)(F)F)c1)NCc1ccc2c(c1)OCO2	0.8	-6.7	19.1*	-1.5	3.1
Cc1ccc(NC(=O)COC(=O)c2cccc(N3C(=O)c4ccccc4C3=O)c2)cc1	0.0	-4.1	49.9*	-9.2	-2.2
O=C(NC1(C(F)(F)F)OCCO1)c1ccc(F)cc1	-2.1	-7.1	3.1	-2.8	x
CCCc1c(O)nc(SCC(=O)O)[nH]c1=O	0.5	-0.5	-4.6	-4.0	x
Cc1cccc(NC(=O)NNC(=O)c2cc(-c3ccccc3Cl)nc3ccccc23)c1	2.5	6.8	20.5*	-1.2	-0.2
Cc1cc(NC(=O)CCN2C(=O)/C(=C/c3ccccc3F)SC2=S)no1	0.3	x	x	x	x
CCOc1ccc(NC(=O)Cn2cc(C(=O)CC)c3ccccc32)cc1	-0.3	-5.1	40.7*	-10.8	4.1
Cn1c(=O)[nH]c(=O)c2c1nc(NCc1ccccc1)n2Cc1ccc(F)cc1	2.2	-2.7	-0.3	7.8	x
SMILES	Bfl-1 A1 inh	DYRK1A inh	dFosB act-1	Beta2AR agonist	dFosB act-2
O=C(Nc1cccc(O)c1)N1CCOCC1	-1.7	-1.4	-1.7	6.0	x
Cc1cccc(C)c1NC(=O)CN1C(=O)CCSc2ccc(S(=O)(=O)N3CCCC3)cc21	-2.4	-9.3	47.7*	5.8	-0.1
COc1cc2cc(CCCOC(=O)c3ccc(F)cc3)oc(=O)c2cc1OC	-1.3	-5.4	1.1	-5.1	x
CCN(CC)S(=O)(=O)c1ccc(N2CC(C(=O)NCCc3c[nH]c4ccccc34)CC2=O)cc1 (stereo not drawn)	x	-3.9	0.0	-4.1	x
COc1cccc(/C=C/C(=O)OCC(=O)NCC2CCCCC2)c1OC	0.5	3.9	-16.7	27.3	x
CNc1c(NS(=O)(=O)c2ccc(OC)cc2)c(=O)oc2ccccc12	0.8	2.9	30.9*	-24.0	-5.3
C[C@@H]1CN([C@@H](C)CO)C(=O)c2cccc(NC(=O)Nc3ccc(F)cc3)c2O[C@@H]1CN(C)Cc1ccc(Oc2ccccc2)cc1	-0.8	11.3	43.4*	19.7	0.0
O=C(Nc1cccnc1Cl)c1cc(-c2ccc(Cl)cc2)on1	-2.2	-2.3	-2.5	16.6	x
